“And” between values parts separate entries of the source, which are not always exact repeats. Equal entries are not always repeated. The source holds several records for some structures; these can differ, active in one and inactive in another. The source made the active and inactive calls. Rule for the calls: active = hit-call score of the fitted dose curve at least 0.9, where 1 is the maximum; inactive = score below 0.9.
Legend:
[1] = biological target: Nuclear respiratory factor 1 (Homo sapiens) (UniProt Q16656); experiment: ATG_NRF1_CIS: Attagene CIS-FACTORIAL HepG2 Assay for human Nuclear Respiratory Factor 1 (NRF1) Orphan Gene (AID 2282987); conditions: HepG2 NRF1 cis-element reporter, Attagene multiplex; actives raise or lower the signal
In short: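 Transcriptional reporter readout, one component of a 52-endpoint multiplexed HepG2 panel. Exposure 24 h; mRNA detected via RT-PCR and fluorescent capillary electrophoresis; fitting in both directions against DMSO.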

[2] = ATG_NFI_CIS: Attagene CIS-FACTORIAL HepG2 Assay for human Nuclear Factor I (NFI) (AID 2282989); conditions: HepG2 cis-regulatory reporter, NFI response element transcription; actives raise or lower the signal
In short: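 Transfected HepG2 liver cells, exposed 24 h, supplied total RNA for oligo(dT) reverse transcription and reporter-specific PCR. Labelled, HpaI-cut fragments were sized by capillary electrophoresis; DMSO set the baseline for bidirectional fitting.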

[3] = biological target: Myc proto-oncogene protein (Homo sapiens) (UniProt P01106); experiment: ATG_Myc_CIS: Attagene CIS-FACTORIAL HepG2 Assay for human Myelocytomatosis (Myc) Proto-Oncogene Transcription Factor (AID 2282990); conditions: HepG2, Attagene cis-reporter transcription factor activity; actives raise or lower the signal
In short: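 Transiently transfected HepG2 cells bearing cis-promoter reporter units for endogenous transcription factors; 24 h exposure. Reporter mRNA measured by RT-PCR, 6-FAM primer extension, HpaI cut and capillary electrophoresis; bidirectional fit relative to DMSO.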

[4] = ATG_NF_kB_CIS: Attagene CIS-FACTORIAL HepG2 Assay for human Nuclear Factor Kappa B (NF-kB) (AID 2282991); conditions: HepG2 Attagene cis-factorial NF-kB reporter mRNA; actives raise or lower the signal
In short: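 HepG2, transient multi-reporter transfection, cis promoter elements (endogenous TFs). 24 h exposure. Total RNA → RT → PCR → 6-FAM label → HpaI → CE. Gain/loss vs DMSO.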

[5] = ATG_NRF2_ARE_CIS: Attagene CIS-FACTORIAL HepG2 Assay for human Nuclear Factor Erythroid 2 Related Factor 2 (NFR2) response to Antioxidant Response Elements (ARE) (AID 2282992); conditions: HepG2 Attagene ARE/NRF2 reporter, transcription factor activity; actives raise or lower the signal;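 for AC50: reporter mRNA level measured by RT-PCR and capillary electrophoresis fluorescence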
In short: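 HepG2 cells transiently transfected with multiplexed cis-element reporter constructs, 24 h after chemical dosing; reporter mRNA quantified by RT-PCR, fluorescent primer extension, HpaI digestion and capillary electrophoresis. Bidirectional fit relative to DMSO.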

[6] = ATG_Oct_MLP_CIS: Attagene CIS-FACTORIAL HepG2 Assay for human Octamer-Binding Transcription Factor (Oct) (AID 2282993); conditions: HepG2 Attagene cis-factorial Oct reporter, mRNA; actives raise or lower the signal
In short: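 Using HepG2 cells bearing transfected cis-reporter constructs, mRNA induction was read after 24 h by fluorescent RT-PCR and capillary electrophoresis, with DMSO defining baseline for gain- or loss-of-signal fits.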

[7] = biological target: Cellular tumor antigen p53 (Homo sapiens) (UniProt P04637); experiment: ATG_p53_CIS: Attagene CIS-FACTORIAL HepG2 Assay for human p53 Transcription Factor (AID 2282994); conditions: HepG2 p53 cis-element reporter, Attagene mRNA; actives raise or lower the signal
In short: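 HepG2 cells transiently transfected with cis-regulated multiple reporter transcription units, dosed 24 h. Reporter mRNA measured by RT-PCR, 6-FAM primer extension, HpaI digestion and capillary electrophoresis; bidirectional fit relative to DMSO.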

[8] = BSK_3C_TissueFactor: BioMAP Diversity Plus: 3C Assay for Tissue Factor Biomarker Activity (AID 2282997); conditions: BioMAP 3C HUVEC, tissue factor biomarker readout; actives raise or lower the signal
In short: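 Values derive from bidirectional curve fitting against DMSO of Tissue Factor ELISA signals, taken 24 h after dosing primary human umbilical vein endothelial cells.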

[9] = BSK_3C_uPAR: BioMAP Diversity Plus: 3C Assay for Urokinase-type plasminogen activator receptor (uPAR) Biomarker Activity (AID 2282998); conditions: BioMAP 3C HUVEC, uPAR biomarker ELISA; actives raise or lower the signal
In short: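 In this endothelial cell-based assay, human umbilical vein primary cells were treated with chemicals and harvested at 24 h. uPAR was quantified using ELISA, with gains or losses fitted relative to DMSO controls.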

[10] = BSK_3C_VCAM1: BioMAP Diversity Plus: 3C Assay for Vascular cell adhesion molecule 1 (VCAM1) Biomarker Activity (AID 2282999); conditions: BioMAP 3C HUVEC, VCAM1 ELISA, cytokine-stimulated; actives raise or lower the signal
In short: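 Human umbilical vein endothelial cells (3C system), biomarker read by ELISA 24 h after dosing; bidirectional fit against DMSO baseline. Cytotoxicity tracked by SRB total-protein staining in parallel cultures at biomarker time.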

Measured: AC50

Chain of Nuclear respiratory factor 1 (Homo sapiens) (Q16656 whole entry, looked up): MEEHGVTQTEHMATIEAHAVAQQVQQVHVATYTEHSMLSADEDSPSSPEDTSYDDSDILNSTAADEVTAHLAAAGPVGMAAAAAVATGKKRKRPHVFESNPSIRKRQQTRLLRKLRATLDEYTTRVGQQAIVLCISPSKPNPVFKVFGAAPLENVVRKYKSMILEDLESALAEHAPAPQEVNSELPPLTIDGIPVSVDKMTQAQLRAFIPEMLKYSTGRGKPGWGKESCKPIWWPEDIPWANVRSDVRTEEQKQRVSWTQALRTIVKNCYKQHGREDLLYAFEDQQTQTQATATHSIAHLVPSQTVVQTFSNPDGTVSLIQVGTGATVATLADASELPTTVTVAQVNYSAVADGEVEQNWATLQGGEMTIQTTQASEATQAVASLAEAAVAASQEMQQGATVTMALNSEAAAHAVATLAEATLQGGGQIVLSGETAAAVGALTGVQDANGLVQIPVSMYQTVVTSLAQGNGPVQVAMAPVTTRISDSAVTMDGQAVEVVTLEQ
Chain of Myc proto-oncogene protein (Homo sapiens) (P01106 whole entry, looked up): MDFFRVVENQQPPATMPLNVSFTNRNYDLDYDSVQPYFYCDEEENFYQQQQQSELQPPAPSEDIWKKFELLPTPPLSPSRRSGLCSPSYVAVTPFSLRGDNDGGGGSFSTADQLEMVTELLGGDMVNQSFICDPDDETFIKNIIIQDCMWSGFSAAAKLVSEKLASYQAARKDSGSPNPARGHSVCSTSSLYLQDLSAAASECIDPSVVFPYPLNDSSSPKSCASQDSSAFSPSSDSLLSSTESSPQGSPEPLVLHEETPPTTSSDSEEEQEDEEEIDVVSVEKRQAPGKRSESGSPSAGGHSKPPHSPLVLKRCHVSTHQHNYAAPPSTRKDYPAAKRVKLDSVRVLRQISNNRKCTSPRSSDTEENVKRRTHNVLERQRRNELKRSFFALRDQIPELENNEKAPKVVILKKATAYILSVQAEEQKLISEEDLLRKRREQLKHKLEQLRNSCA
Chain of Cellular tumor antigen p53 (Homo sapiens) (P04637 whole entry, looked up): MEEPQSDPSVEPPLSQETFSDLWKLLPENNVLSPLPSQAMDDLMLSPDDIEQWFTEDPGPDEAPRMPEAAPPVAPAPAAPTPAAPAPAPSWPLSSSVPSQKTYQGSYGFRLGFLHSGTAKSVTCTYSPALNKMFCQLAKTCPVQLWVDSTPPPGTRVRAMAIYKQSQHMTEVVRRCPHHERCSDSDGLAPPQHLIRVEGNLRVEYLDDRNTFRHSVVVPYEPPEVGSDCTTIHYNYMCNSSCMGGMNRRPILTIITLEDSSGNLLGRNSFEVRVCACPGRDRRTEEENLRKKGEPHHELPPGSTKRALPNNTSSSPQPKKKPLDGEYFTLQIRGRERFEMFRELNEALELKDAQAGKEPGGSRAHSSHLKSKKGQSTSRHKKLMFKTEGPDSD

COC(=O)c1ccccc1C(=O)OC
inactive: all assays above

CS/C(C)=N/OC(=O)N(C)SN(C)C(=O)O/N=C(\C)SC
active: [8] 15.9 µM | [9] 28.6 µM | [10] 24.6 µM
inactive: all other assays above

CC(C)C1(C)N=C(c2nc3ccccc3cc2C(=O)O)NC1=O (stereo unspecified)
inactive: all assays above

CNC(=O)ON=CC(C)(C)SC
inactive: [1] | [2] | [3] | [4] | [5] | [6] | [7] | [8] | [9] | [10]
active: [1] 43.4 µM

COc1nc(NC(C)C)nc(NC(C)C)n1
active: [6] 41.1 µM
inactive: [1] | [2] | [3] | [4] | [5] | [6] | [7] | [8] | [9] | [10]

COc1nc(C)nc(NC(=O)NS(=O)(=O)c2ccccc2CCC(F)(F)F)n1
inactive: [1] | [2] | [3] | [4] | [5] | [6] | [7] | [8] | [9] | [10]
active: [5] 16.7 µM and 31.3 µM

Cc1ccc(-c2c(Cl)nc(C#N)n2S(=O)(=O)N(C)C)cc1
active: [5] 6.65 µM | [6] 11.9 µM | [8] 27.3 µM | [9] 23.9 µM | [10] 34.3 µM
inactive: [1] | [2] | [3] | [4]

C=CC1(C)OC(=O)N(c2cc(Cl)cc(Cl)c2)C1=O (stereo unspecified)
not listed: [7]
inactive: all other assays above

CCCCC(CC)COC(=O)c1ccccc1C(=O)OCC(CC)CCCC (stereo unspecified)
not listed: [7]
inactive: all other assays above

CCCC1COC(Cn2cncn2)(c2ccc(Cl)cc2Cl)O1 (stereo unspecified)
active: [5] 27.1 µM | [6] 8.1 µM
inactive: [1] | [2] | [3] | [4] | [5] | [6] | [8] | [9] | [10]

N#Cc1cc(Br)c(O)c(Br)c1
active: [2] 10.8 µM | [5] 26.7 µM | [6] 40.1 µM | [9] 32.5 µM
not listed: [7]
inactive: all other assays above

COc1ccc(C(c2ccc(OC)cc2)C(Cl)(Cl)Cl)cc1
active: [6] 37.6 µM | [9] 30.1 µM | [10] 31.3 µM
inactive: [1] | [2] | [3] | [4] | [5] | [6] | [8]

CNC(=S)S
inactive: [1] | [2] | [3] | [4] | [6] | [7] | [8] | [9]
active: [5] 26.7 µM and 17.6 µM | [6] 50 µM | [10] 12.2 µM

C=CCC1=C(C)C(OC(=O)C2C(C=C(C)C)C2(C)C)CC1=O (stereo unspecified)
active: [1] 136 µM and 144 µM | [2] 61.6 µM [middle of 5 runs] | [4] 43.2 µM and 105 µM | [6] 47.5 µM [middle of 5 runs] | [8] 34 µM [middle of 4 runs] | [9] 35.3 µM [middle of 4 runs] | [10] 33.2 µM and 31 µM and 29.8 µM
inactive: [1] | [2] | [3] | [4] | [6] | [10]

CN(C)C(=S)SSC(=S)N(C)C
active: [8] 31.4 µM | [9] 29.4 µM | [10] 16.9 µM
not listed: [7]
inactive: all other assays above

COC(=O)C(C)Oc1ccc(Oc2ccc(Cl)cc2Cl)cc1 (stereo unspecified)
active: [9] 25.7 µM and 20 µM and 13.3 µM
not listed: [7]
inactive: all other assays above

CCCCNC(=O)n1c(NC(=O)OC)nc2ccccc21
active: [9] 6.89 µM
inactive: all other assays above

OC(c1ccc(Cl)cc1)(c1cncnc1)c1ccccc1Cl (stereo unspecified)
inactive: [1] | [2] | [3] | [5] | [6] | [8] | [10]
active: [3] 12.5 µM | [5] 12.8 µM | [6] 26.3 µM | [9] 17.4 µM

CCOC(=O)C(Cl)Cc1cc(-n2nc(C)n(C(F)F)c2=O)c(F)cc1Cl (stereo unspecified)
not listed: [7]
inactive: all other assays above

CCOC(=O)CC(SP(=S)(OC)OC)C(=O)OCC (stereo unspecified)
active: [5] 25.1 µM and 19.6 µM | [6] 133 µM and 24 µM | [9] 5.14 µM
inactive: all other assays above

CCCCNC(=O)OCC#CI
active: [2] 49 µM | [3] 26.4 µM | [5] 27.6 µM | [6] 29.9 µM | [8] 11.6 µM and 21.2 µM | [9] 13.4 µM and 12.9 µM | [10] 16.2 µM and 20.8 µM
inactive: [1] | [2] | [3] | [5] | [6]

O=C(Nc1ccccc1)Nc1ccnc(Cl)c1
active: [4] 30.1 µM | [5] 13.7 µM | [6] 33.5 µM
not listed: [7]
inactive: all other assays above

C=CCC1=C(C)[C@@H](OC(=O)[C@@H]2[C@@H](C=C(C)C)C2(C)C)CC1=O
inactive: [1] | [2] | [3] | [4]
active: [5] 2.64 µM | [6] 9.45 µM | [8] 18.8 µM | [9] 36.6 µM | [10] 30.3 µM

CCNc1nc(Cl)nc(NC(C)C)n1
not listed: [7]
inactive: all other assays above

Oc1ccccc1-c1ccccc1
active: [3] 50 µM | [5] 32.7 µM and 26.2 µM | [6] 50 µM
inactive: [1] | [2] | [3] | [6] | [7] | [8] | [9] | [10]

CO/C=C(/C(=O)OC)c1ccccc1Oc1cc(Oc2ccccc2C#N)ncn1
inactive: [1] | [2] | [3] | [5] | [6] | [7] | [8] | [10]
active: [1] 65.6 µM | [6] 15.6 µM | [8] 21.1 µM and 24.6 µM | [9] 13.3 µM [middle of 4 runs] | [10] 21.1 µM

CON(C)C(=O)Nc1ccc(Cl)c(Cl)c1
active: [5] 27.8 µM [middle of 4 runs]
not listed: [7]
inactive: all other assays above

CC(Oc1ccc(Cl)cc1Cl)C(=O)O (stereo unspecified)
not listed: [7]
inactive: all other assays above

O=C(O)COc1nc(Cl)c(Cl)cc1Cl
active: [5] 19.1 µM
not listed: [7]
inactive: all other assays above

COP(N)(=O)SC (stereo unspecified)
not listed: [7]
inactive: all other assays above

COP(=S)(OC)Oc1nc(Cl)c(Cl)cc1Cl
active: [5] 26.2 µM
not listed: [4] | [7]
inactive: all other assays above

COc1nc(C)nc(NC(=O)NS(=O)(=O)c2ccccc2Cl)n1
not listed: [4] | [7]
inactive: all other assays above

CC1COC(Cn2cncn2)(c2ccc(Oc3ccc(Cl)cc3)cc2Cl)O1 (stereo unspecified)
inactive: [1] | [2] | [3]
active: [5] 1.88 µM | [6] 2.45 µM | [8] 31.5 µM | [9] 28.4 µM | [10] 29.8 µM

Fc1ccc(Oc2ccnc3cc(Cl)cc(Cl)c23)cc1
active: [5] 3.83 µM | [8] 34.7 µM | [9] 31.2 µM | [10] 31.4 µM
not listed: [4]
inactive: all other assays above

C#CCOS(=O)OC1CCCCC1Oc1ccc(C(C)(C)C)cc1 (stereo unspecified)
active: [5] 1.19 µM | [6] 0.811 µM | [9] 7.03 µM | [10] 12.8 µM
not listed: [7]
inactive: all other assays above

O=C(O)c1nc(Cl)ccc1Cl
not listed: [4] | [7]
inactive: all other assays above

From PubChem BioAssay (EPA / NIEHS)
